Records with an inconclusive call do not appear. A number with no mark means an inactive call. Calls of active or inactive are those of the source. Calls follow the shape of the dose curve; as a rule, active = well fitted cell-killing curve with a large enough effect; inconclusive = small, poorly fitted or top-dose-only effect; inactive = flat fitted curve, though single readings scatter.
assay: Cell Viability - Mesenchymal (AID 546); conditions: mesenchymal cells viability, qHTS; activity change, negative = cytotoxicity: at 91.7 µM (top of the series);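 also: cells exposed to compound for 40 hours before reading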;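 as to activity change, negative = cytotoxicity: 0% = DMSO only and -100% = 100 µM tamoxifen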
Text: NIH Chemical Genomics Center [NCGC]
NIH Molecular Libraries Screening Centers Network [MLSCN]
National Institutes of Environmental Health Sciences [NIEHS]
National Toxicology Program [NTP]
We have developed a 1536-well cell-based assay for quantitative high throughput screening (qHTS) against a number of cell lines to determine in vitro cytotoxicity of small molecules. This particular assay uses the kidney mesenchymal cell line which is derived from normal human renal glomeruli.
NCGC Assay Protocol Summary:
The CellTiter-Glo luminescent cell viability assay (Promega) is a homogeneous method to measure the number of viable cells in culture. The end point readout of this assay is based on quantitation of intracellular ATP, an indicator of metabolic activity, using the luciferase reaction. Luciferase catalyzes the oxidation of beetle Luciferin to oxyluciferin and light in the presence of ATP. The luminescent signal is proportional to amount of ATP present.
Using the CellTiter-Glo luminescent cell viability assay, the amount of cellular ATP was measured in the kidney mesenchymal cell line with complete culture medium following compound treatment for 40 hours. The assay was performed in opaque white Kalypsys 1536-well plates. In the screen, tamoxifen and doxorubicin were used as positive controls. Library compounds were measured for their ability to cause acute toxicity in the cell line, as reflected by a decrease in intracellular ATP levels, in a concentration-dependent manner. […] AC50 values were determined from concentration-response data modeled with the standard Hill equation.
qHTS protocol for CellTiter Glo kidney mesenchymal cells cellular assay
[Step] [Parameter] [Value] [Description]
1. Reagent; 5 uL; 1000 kidney mesenchymal cells/well
2. Time; 5 hr; 37 °C incubation
4. Controls; 23 nL; Tamoxifen 0.34 uM to 100 uM & Doxorubicin 0.02 nM to 100 uM
5. Time; 40 hr; 37 °C incubation
6. Reagent; 5 uL; CellTiter Glo reagent
7. Time; 20 min; Room Temperature
8. Detection; Luminescence; Viewlux plate reader
Keywords: cell viability, cytotoxicity, Kidney mesenchymal cell line, luminescence, NTPHTS, NTPHTS_NCGC, NIEHS, EPA, DSSTox, MLSMR, MLSCN, NIH Roadmap, qHTS, NCGC
Potency is read from the fitted curve at half-maximal effect.

**Q.** For `CC(C)CC(C)Nc1ccc(Nc2ccccc2)cc1` (configuration not stated), which “activity change, negative = cytotoxicity” value is on record?
**A.** The value was -3.95%.

**Q.** With `CN(C)c1ccc(N=O)cc1` as the compound, how does the Potency read?
**A.** The Potency was 31.6 µM (active).

**Q.** Which “activity change, negative = cytotoxicity” value does the source give for `C#CCO` here?
**A.** Its value is 7.98%.

**Q.** Which “activity change, negative = cytotoxicity” value does the source give for `Clc1ccc(C(c2ccc(Cl)cc2)C(Cl)Cl)cc1` here?
**A.** Its value is -10.3%.

**Q.** Which activity change, negative = cytotoxicity does the source give for `O=C(CCl)c1ccccc1` here?
**A.** Its activity change, negative = cytotoxicity is -109% (active).

**Q.** Which “activity change, negative = cytotoxicity” value does the source give for `COP(=O)(OC)O/C(=C\Cl)c1cc(Cl)c(Cl)cc1Cl` here?
**A.** The value was -1.36%.

**Q.** With `C(=NC1CCCCC1)=NC1CCCCC1` as the compound, how does the “activity change, negative = cytotoxicity” value read?
**A.** Its value is -10.5%.

**Q.** With `N#CC(Cl)Cl` as the compound, how does the “activity change, negative = cytotoxicity” value read?
**A.** Its value is 2.72%.

**Q.** Which “activity change, negative = cytotoxicity” value does the source give for `OC(c1ccc(Cl)cc1)(c1ccc(Cl)cc1)C(Cl)(Cl)Cl` here?
**A.** Its value is -4.52%.

**Q.** For `O=[N+]([O-])c1cc(C(F)(F)F)cc([N+](=O)[O-])c1Cl`, which “activity change, negative = cytotoxicity” value is on record?
**A.** The value was -10.7%.

**Q.** With `Oc1c(Br)c(Br)c(Br)c(Br)c1Br` as the compound, how does the “activity change, negative = cytotoxicity” value read?
**A.** Its value is -16.7%.

**Q.** For `O=C1C2(Cl)C3(Cl)C4(Cl)C(Cl)(Cl)C5(Cl)C3(Cl)C1(Cl)C5(Cl)C24Cl` (configuration not stated), which activity change, negative = cytotoxicity is on record?
**A.** Its activity change, negative = cytotoxicity is -92.3% (active).

**Q.** And the Potency?
**A.** Its Potency is 31.6 µM (active).

**Q.** Which “activity change, negative = cytotoxicity” value does the source give for `ClC1=C(Cl)C2(Cl)C3C(Cl)C(Cl)CC3C1(Cl)C2(Cl)Cl` (configuration not stated) here?
**A.** The value was -47.6%.

**Q.** For `[CH3][Hg][Cl]`, which Potency is on record?
**A.** Its Potency is 6.31 µM (active).

**Q.** For `Nc1ccccc1C(=O)OCCc1ccccc1`, which “activity change, negative = cytotoxicity” value is on record?
**A.** Its value is -10.6%.

**Q.** With `CCCCCCCCn1sccc1=O` as the compound, how does the Potency read?
**A.** The Potency was 12.6 µM (active).

**Q.** Which Potency does the source give for `C[C@@H]1CC[C@@]2(OC1)O[C@H]1[C@@H](O)[C@H]3[C@@H]4CC[C@H]5C[C@@H](O[C@@H]6O[C@H](CO)[C@H](O[C@@H]7O[C@H](CO)[C@@H](O)[C@H](O[C@@H]8OC[C@@H](O)[C@H](O)[C@H]8O)[C@H]7O[C@@H]7O[C@H](CO)[C@@H](O)[C@H](O[C@@H]8O[C@H](CO)[C@@H](O)[C@H](O)[C@H]8O)[C@H]7O)[C@H](O)[C@H]6O)[C@H](O)C[C@]5(C)[C@H]4CC[C@]3(C)[C@H]1[C@@H]2C` here?
**A.** The Potency was 31.6 µM (active).

**Q.** For `N#CSCSC#N`, which Potency is on record?
**A.** Its Potency is 12.6 µM (active).

**Q.** For `O=C(O)C1C(C(=O)O)C2(Cl)C(Cl)=C(Cl)C1(Cl)C2(Cl)Cl` (configuration not stated), which “activity change, negative = cytotoxicity” value is on record?
**A.** Its value is 5.13%.

**Q.** With `FC(F)(F)c1ccc(Cl)cc1` as the compound, how does the “activity change, negative = cytotoxicity” value read?
**A.** The value was 6.53%.

**Q.** With `c1ccc2cc3c(cc2c1)-c1cccc2cccc-3c12` as the compound, how does the “activity change, negative = cytotoxicity” value read?
**A.** Its value is -7.17%.

From PubChem BioAssay (NCATS)
